An excerpt weighted towards active compounds, which were near 18% of everything screened.
TDP1 cell CPT: qHTS for Inhibitors of human tyrosyl-DNA phosphodiesterase 1 (TDP1): qHTS in cells in presence of CPT. hit rate 12% among 420,000. chicken DT40 Tdp1-/-;hTDP1 cells + 20 nM CPT, ATP luminescence, 48 h. Potency, µM (top dose mostly 46.2 µM), hits mostly inhibitors; also: nearly all actives have a fitted effect of over 55% in size
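Chicken DT40 Tdp1-/- cells stably complemented with human TDP1 were seeded at 400 cells/well in medium containing 20 nM camptothecin, exposed to pin-transferred compounds, and grown at 37 °C for at least 48 hr. Viability was read as ATP luminescence.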
IL-1B inflam inh: qHTS for Inhibitors of Inflammasome Signaling: IL-1-beta AlphaLISA Primary Screen; hit rate 4.7% among 360,000; activity change, % at 57.5 µM; THP-1 LPS/ATP IL-1B secretion, AlphaLISA, 16 h; stronger effect = lower value; AID 743279, 2014; in the data active = activity change below about -50%; inconclusive = mostly about -30% to -49%
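THP-1 cells pretreated 1 hr with compounds (up to 57.5 uM final), then stimulated with LPS (250 ng/mL final) plus ATP (1.25 mM final); secreted IL-1B measured by AlphaLISA after 16 hr, decreased signal indicating inhibition.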
DT40 TDP1 no CPT: qHTS for Inhibitors of human tyrosyl-DNA phosphodiesterase 1 (TDP1): qHTS in cells in absence of CPT; Potency, µM (doses to about 46.2 µM), hits mostly inhibitors; DT40 Tdp1-/- hTDP1 cells, no CPT, ATP luminescence, 48 h; AID 686978, 2013; hit rate 15% among 420,000; also: nearly all actives have a fitted effect of over 55% in size
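DT40 Tdp1-/-;hTDP1 cells, no CPT (DMSO vehicle only), 400 cells/well; compounds pin-transferred; ≥48 hr, 37 °C; CellTiter-Glo 30 min RT dark, luminescence read.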
TDP1 block: qHTS Assay for Inhibitors of Tyrosyl-DNA Phosphodiesterase (TDP1); Tyrosyl-DNA phosphodiesterase 1 (Homo sapiens), Q9NUW8; recombinant TDP1, AlphaScreen DNA substrate cleavage; Potency, µM (highest dose often 130 µM), hits mostly inhibitors; hit rate 0.28% among 350,000; AID 485290, 2010; also: nearly all actives have a fitted effect of over 40% in size
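Recombinant E. coli-expressed Tdp1 (1 nM) preincubated with compound 15 min at RT, then 5'-biotin/3'-phosphotyrosine-FITC DNA substrate (15 nM) added for 5 min. AlphaScreen beads (10 ug/ml) added, 10 min RT; tyrosine-FITC cleavage read as signal loss.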
CtBP-E1A blk: qHTS Assay for Inhibitors of the CtBP/E1A Interaction | CtBP / adenovirus E1A interaction (AlphaScreen) | AlphaScreen GST-E1A/His-CtBP binding, 1536-well; stronger effect = lower value | activity change, % (concentration not given with the values) | hit rate 0.49% among 340,000; in the data active = activity change below about -65%; inconclusive = mostly about -30% to -63%
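GST-E1A and His-tagged CtBP (125 nM each as 5X stock) were preincubated with pin-transferred compound for 2 h at 37 °C in the dark, then glutathione donor and nickel acceptor beads were added for 1 h before AlphaScreen reading.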
Six1-Eya2 blk: qHTS Assay for Inhibitors of the Six1/Eya2 Interaction; hit rate 0.56% among 360,000; AlphaScreen GST-Six1/His-Eya2 binding, biochemical; stronger effect = lower value; AID 651725, 2012; activity change, % (no concentration beside the values); in the data active = activity change below about -65%; inconclusive = mostly about -30% to -63%
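GST-Six1 + His-Eya2 (5X stock: 250/500 nM); Tris pH 8.0, 300 mM NaCl, 0.05% BSA, 0.02% Tween 20; GSH donor/Ni acceptor beads; 1 h 37 °C dark; AlphaScreen readout.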
A number is an active result; - = inactive; ? = inconclusive; . = no result given; [ ] = another dose, or the depositor's remark. Unless noted, calls follow the shape of the dose curve; as a rule, active = well fitted curve in the direction sought with a large enough effect; inconclusive = small, poorly fitted or top-dose-only effect, or another doubt; inactive = no such curve, though single readings can be large; an effect the other way counts as inactive or inconclusive.

SMILES	TDP1 cell CPT	IL-1B inflam inh	DT40 TDP1 no CPT	TDP1 block	CtBP-E1A blk	Six1-Eya2 blk
Cc1cc(-n2c(C)cc(C(=O)COC(=O)CN=C3NS(=O)(=O)c4ccccc43)c2C)no1	-	-	-	-	-	-
CCN(CCCNC(=O)c1[nH]c(C)c(C(C)=O)c1C)c1cccc(C)c1	?	-	?	-	-	-
O=C1C(=O)N(CCN2CCOCC2)C(c2ccc([N+](=O)[O-])cc2)/C1=C(/O)c1ccc2c(c1)OCO2 (configuration not stated)	-	-	-	-	-	-
Cc1c(CNC2CCCCCC2)c(C(=O)O)c(C)n1Cc1c(F)cccc1Cl	?	.	?	-	.	.
CC1(C)CC(=O)C=C(Nc2ccc(Cl)cc2)C1	-	?	-	.	-	-
CC(=O)c1ccc(NC(=O)C2CCCN(C(=O)c3ccc(Cl)cc3)C2)cc1 (configuration not stated)	25.9µM	-	20.6µM	-	-	-
Cc1cc(NC(=O)NCC(F)(F)F)no1	-	-	-	.	-	-
O=C1c2cccc3cc([N+](=O)[O-])cc(c23)C(=O)N1CC1CCCO1 (configuration not stated)	7.3µM	-72	6.5µM	-	-	-
O=C1CC(c2cccc(Cl)c2Cl)c2cc3c(cc2N1)OCCO3 (configuration not stated)	?	.	20.6µM	-	.	.
COc1cc(NC(=O)CSc2ncnc3sc4c(c23)CCCC4)c(C(=O)O)cc1OC	-	-	-	-	-	-
CC(C)(C)c1ccc(C(=O)N2CCC2(C)C(=O)NCc2cccc3ccccc23)cc1 (configuration not stated)	18µM	-	-	.	-	-
COCCNC(=S)N(CCc1c(C)[nH]c2ccc(Cl)cc12)Cc1cccnc1	?	?	21µM	.	.	-
CCOC(=O)N1CCC(NC(=O)c2ccc3c(c2)N(Cc2ccc(F)cc2)C(=O)c2ccccc2S3=O)CC1 (configuration not stated)	16.4µM	.	?	-	.	.
COc1ccc(NC(=O)C[C@H]2C(=O)N(Cc3ccccc3)C[C@@H]2CSC)cc1	?	-	?	.	-	-
Cc1c(CCNC(=O)Cc2ccccc2)sc2nc(-c3ccc(F)cc3)nn12	?	.	?	-	.	.
CCN(CC)S(=O)(=O)c1cc(-c2nnc(-c3ccc(Br)cc3)o2)ccc1Cl	12µM	?	18µM	-	-	-
CCNC(=O)N1CCOCC1	-	-	6.3µM	-	-	-
COc1ccc(CCNC(=O)C2c3ccccc3C(=O)N2Cc2ccccc2)cc1OC (configuration not stated)	-	.	?	-	.	.
CN(C)S(=O)(=O)c1ccc2c(c1)C(=NNC(N)=O)c1cc(S(=O)(=O)N(C)C)ccc1-2	16.4µM	-	?	.	-	-
CCCn1c(N2CCN(Cc3ccc(Cl)cc3)CC2)nc2ccccc21	?	-	12µM	-	.	-
COc1cccc(NC(=O)CSC2=C(C#N)C(c3ccco3)C3=C(CCCC3=O)N2)c1 (configuration not stated)	-	?	-	-	-	-
COc1cccc(N(C(=O)c2ccco2)c2nc(-c3sc(NC(=O)c4ccco4)nc3C)cs2)c1	14.6µM	-	14.6µM	-	-	-
CC(C)Oc1ccc(CCC(=O)NNC(=O)CCC(=O)O)cc1	-	-	-	-	.	-
CCc1ccc(CN2CCC(Oc3cc(C(=O)NC4CC4)ccc3OC)CC2)cc1	-	-	15µM	.	-	-
CC1CCN(S(=O)(=O)c2cccc(C(=O)N(Cc3ccccc3)c3ccccn3)c2)CC1	?	-	?	-	-	-
SMILES	TDP1 cell CPT	IL-1B inflam inh	DT40 TDP1 no CPT	TDP1 block	CtBP-E1A blk	Six1-Eya2 blk
CN(C)CCCN(C(=O)c1ccc2c(c1)CCCC2)c1nc2ccc(Cl)cc2s1	15µM	-123	15µM	-	?	-
O=C1NC(=O)[C@@]2(CCOc3ccc(F)cc32)N1	-	.	-	-	.	.
CC1CCN(c2ccc(C(=O)O)cc2NS(=O)(=O)c2ccc(Br)cc2)CC1	-	-	-	-	-	-
Cc1nnc(NC(=O)COc2ccccc2)s1	-	-	-	-	-	-
Cc1ccc2c(c1)N(C)/C(=C/c1cccc[n+]1C)S2	3.66µM	-88.5	0.517µM	.	-	-
Fc1ccc(COc2cccc(CNCc3ccncc3)c2)cc1	?	-	8.2µM	-	-	-
CCOC(=O)[C@H]1[C@H]2COc3cc(OC)ccc3[C@@H]2N2C(=O)c3ccc(C)cc3NC(=O)[C@@]12C	-	-	-	-	-	-
O=[N+]([O-])c1ccc(-c2nc(=S)c3c(o2)CCCC3)cc1	-	-	-	-	-	-
CCN(Cc1nc2cc(Cl)ccc2c(=O)[nH]1)C(=O)c1cc(C2CC2)nn1-c1ccccc1	5.2µM	-	2.9µM	-	-	-
Cc1ccc(N2C(=O)C3C4C=CC(CC4)C3C2=O)cc1[N+](=O)[O-] (configuration not stated)	-	-	-	.	.	-
C=CCNc1ccccc1S(=O)(=O)NCc1ccccc1	?	-	-	-	-	-
Cc1cccc(Nc2nc(C)cc(C)n2)c1	-	-	-	.	.	-
Cc1cc(C(=O)COC(=O)c2ccc(NC(=O)CC#N)cc2)c(C)n1CC(F)(F)F	-	-	-	.	-	-
COc1ccccc1OCc1ccc(C(=O)Nc2ccc(C)c(C)c2)o1	23.1µM	.	?	-	.	.
COc1ccc(S(=O)(=O)c2c(C(=O)c3ccc(C)c(C)c3)cnc3ccc(F)cc23)cc1	7.3µM	.	6.5µM	-	.	.
O=C(COC(=O)c1ccncc1)Nc1cccc(Cl)c1	-	-	-	-	-	-
CC(=O)N1c2ccc(S(=O)(=O)NCCC(=O)Nc3ccc(C)cn3)cc2CC1C (configuration not stated)	-	-	-	-	.	-
Cc1cccc(CSC2=NCCN2C(=O)c2ccc(Br)o2)c1	-	-	-	-	-	-
Cc1ccc(C(=O)NN2C(=O)C3C4C=CC([C@@H]3C2=O)C42CC2)cc1 (some centres not stated)	-	-	-	.	.	-
